Reference: PubChem BioAssay (Tox21)
Records with an inconclusive call do not appear. Where a call stands in place of a potency, no number is given. Calls of active or inactive are those of the source. The call rests on the fitted dose curve; in most records, active means well fitted cell-killing curve with a large enough effect in the repeat runs; inconclusive means weak or mixed curves; inactive means no such curve, though single readings can be large or run the other way.

Experiment: qHTS assay for identifying genotoxic compounds that show differential cytotoxicity against isogenic chicken DT40 cell lines with known DNA damage response pathways - Rad54/Ku70 mutant cell line (AID 743015); further: nearly all actives have a fitted effect of over 60% in size
Conditions: DT40 Rad54/Ku70 mutant viability, CellTiter-Glo, 40 h; series mostly up to 66.8 µM
Excerpt: National Center for Advancing Translational Sciences [NCATS]
NIH Chemical Genomics Center [NCGC]
U.S. Environmental Protection Agency [EPA]
National Institutes of Environmental Health Sciences [NIEHS]
National Toxicology Program [NTP]
U.S. Food and Drug Administration [FDA]
DNA repair pathways play a critical role in cellular homeostasis by repairing DNA damage induced by endogenous processes and xenobiotics. Isogenic chicken DT40 cell lines deficient in different DNA repair pathways can be used to identify genotoxic compounds and aid in characterizing the nature of the DNA damage induced. Two DNA repair-deficient cell lines with disrupted genes, Rad54/Ku70 or Rev3, were used to screen the Tox21 10K compound library. Possible genotoxicity was based on the presence of a significant increase in cytotoxicity in one or more of the DNA repair-deficient cell lines compared to that observed in the parental DNA repair-proficient cell line. CellTiter Glo viability assay (Promega, Madison, WI) was used to measure cell viability in these cells after compound treatment. This assay includes the data from the Rad54/Ku70 mutant cell line.
Tox21 Assay Protocol Summary:
300 DT40 mutant cells in 5 uL/well were dispensed into white, solid-bottom 1536-well plates using a Multidrop Combi (ThermoFisher Scientific, Waltham, MA) dispenser. After the assay plates were incubated at 37 C/5% CO2 for approximately 0.5 hour, 23 nL of compounds dissolved in DMSO, positive controls or DMSO only was transferred into the assay plate by a pintool work station (Kalypsys, San Diego, CA). The assay plates were incubated at 37 C/5% CO2 for 40 hours. After 5 uL per well of CellTiter-Glo reagent was added into each well of the assay plates, the plates were incubated for 30 min at room temperature and the luminescence intensity of the plates was measured using a ViewLux (PerkinElmer, Shelton, CT) plate reader.
Potency means the concentration at half of the fitted maximal effect.

SMILES	Potency
CCCCNC(C)(C)[P+](=O)O	inactive
C[C@]12CC[C@@H]3c4ccc(OC(=O)N(CCCl)CCCl)cc4CC[C@H]3[C@@H]1CC[C@@H]2OP(=O)(O)O	inactive
O=C(CS(=O)C(c1ccccc1)c1ccccc1)NO (stereo not given)	inactive
CN1[C@@H]2CC[C@H]1CC(OC1c3ccccc3CCc3ccccc31)C2 (stereo not given in full)	11.4 µM (active)
CC1(C)[C@H](C=C(Cl)Cl)[C@H]1C(=O)OCc1c(F)c(F)cc(F)c1F	inactive
Cc1ccc(N(SC(F)(Cl)Cl)S(=O)(=O)N(C)C)cc1	0.137 µM (active)
CN(C)CCCCCCN(C)C (tested in a mixture with another compound)	inactive
Clc1ccc2c(c1)C(c1ccccc1)=NCc1nncn1-2	inactive
C=CCN1CC[C@]23c4c5ccc(O)c4O[C@H]2[C@@H](O)C=C[C@H]3[C@H]1C5	inactive
C[C@]12CC[C@H](O)C[C@H]1CC[C@@H]1[C@@H]2CC[C@]2(C)[C@@H](c3ccc(=O)oc3)C[C@H]3O[C@]132	13.3 µM (active)
O=C1C(I)=CC(=C(c2cc(I)c(O)c(I)c2)c2ccccc2C(=O)O)C=C1I	inactive
COc1ccc(OC)c(C[C@H](C)N)c1	inactive
COC(COC(N)=O)C1=C(N2CC2)C(=O)C(C)=C(N2CC2)C1=O (stereo not given)	0.0047 µM (active)
CCC(=O)O[C@@](Cc1ccccc1)(c1ccccc1)[C@@H](C)CN(C)C	inactive
C[C@]12CC[C@H](OS(=O)(=O)O)CC1=CC[C@@H]1[C@@H]2CC[C@]2(C)C(=O)CC[C@@H]12	inactive
C[C@@H]1[C@H](O)[C@@H](C)/C=C/C=C/CC/C=C/C=C/C=C/C=C/[C@H](O[C@H]2O[C@@H](C)[C@H](O)[C@@H](N)[C@H]2O)CC2O[C@](O)(C[C@@H](O)[C@H](O)CC[C@@H](O)C[C@@H](O)C[C@@H](O)CC(=O)O[C@H]1C)C[C@H](O)[C@H]2C(=O)O	inactive
CN[C@H]1C[C@@H](N)[C@H](O)[C@@H](O[C@@H]2O[C@H](CO)[C@H](O)[C@@H]3OC4(O[C@H]23)O[C@H](C(N)CO)[C@H](O)[C@H](O)[C@H]4O)[C@@H]1O (stereo not given in full)	inactive
CCCC(C)C1(CC)C(=O)NC(=O)NC1=O (stereo not given)	inactive
COc1ccc2c(c1)C13CCCC[C@@H]1C(C2)N(C)CC3 (stereo not given in full)	inactive
CCON=O	inactive

SMILES	Potency
CCN(CC)CCO[C@H]1CC[C@@]2(C)C(=CC[C@@H]3[C@@H]2CC[C@]2(C)C(=O)CC[C@@H]32)C1	1.33 µM (active)
Cc1ccccc1-n1c(C)nc2ccccc2c1=O	60.4 µM (active)
O=C(OCCN1CCCCC1)C(O)(c1ccccc1)c1ccccc1	inactive
C[C@H]1CC[C@]2(NC1)O[C@H]1C[C@H]3[C@@H]4CC[C@H]5C[C@@H](O[C@@H]6O[C@H](CO)[C@H](O[C@@H]7O[C@H](CO)[C@@H](O)[C@H](O[C@@H]8OC[C@@H](O)[C@H](O)[C@H]8O)[C@H]7O[C@@H]7O[C@H](CO)[C@@H](O)[C@H](O)[C@H]7O)[C@H](O)[C@H]6O)CC[C@]5(C)[C@H]4CC[C@]3(C)[C@H]1[C@@H]2C	2.37 µM (active)
c1ccc2c(c1)Sc1ccccc1N2CC1CN2CCC1CC2 (stereo not given)	8.41 µM (active)
CN1[C@H]2CC[C@@H]1[C@@H](C(=O)O)[C@@H](OC(=O)c1ccccc1)C2	inactive
C=CC[C@]1(O)CC[C@H]2[C@@H]3CCC4=CCCC[C@@H]4[C@H]3CC[C@@]21C	inactive
C[C@@H](Cc1ccccc1)N(C)C	inactive
C[C@]12C=CC(=O)C=C1CC[C@@H]1[C@@H]2CC[C@]2(C)OC(=O)CC[C@@H]12	inactive
CCCCCc1cc(O)c2c(c1)OC(C)(C)c1ccc(C)cc1-2	11.9 µM (active)
CC(=O)Oc1ccc2c3c1O[C@H]1[C@@H](OC(C)=O)C=C[C@H]4[C@@H](C2)N(C)CC[C@@]341	inactive
CC[N+](C)(CC)CCOC(=O)C(O)(c1ccccc1)c1ccccc1	inactive
COc1cc(C[C@H](C)N)c(OC)cc1C	inactive
C=CCN(C1=NCCN1)c1c(Cl)cccc1Cl	inactive
C[N+]1([O-])[C@@H]2CC[C@H]1CC(OC(=O)C(CO)c1ccccc1)C2 (stereo not given in full)	inactive
Cc1nnc2n1-c1sc(Br)cc1C(c1ccccc1Cl)=NC2	26.6 µM (active)
COc1ccc2c3c1O[C@H]1C(=O)CC[C@H]4[C@@H](C2)N(C)CC[C@]314	inactive
O=P(O)(O)C(Cl)(Cl)P(=O)(O)O	inactive
CC(=O)O[C@H]1C[C@H](O[C@H]2[C@@H](O)C[C@H](O[C@H]3[C@@H](O)C[C@H](OC4CC[C@@]5(C)[C@H](CC[C@@H]6[C@@H]5CC[C@]5(C)[C@@H](C7=CC(=O)OC7)CC[C@]65O)C4)O[C@@H]3C)O[C@@H]2C)O[C@H](C)[C@H]1O[C@@H]1O[C@H](CO)[C@@H](O)[C@H](O)[C@H]1O (stereo not given in full)	0.596 µM (active)
C1CN(P2(N3CC3)=NP(N3CC3)(N3CC3)=NP(N3CC3)(N3CC3)=N2)CCO1 (stereo not given)	8.41 µM (active)
